# For part of these data: Potency and affinity values are given separately.
# Experiments:
# Set-up in all cases: scale not given: direction of the effect not stated beside the values
# [1] = molecular target: Protein translocase subunit SecA (Escherichia coli (strain K12)) (UniProt P10408); test: Assay to Identify E. coli SecA ATPase Inhibitors; format: functional; details: 30 µM
# [2] = molecular target: T1, Ubiquitin-activating enzyme e1, putative (Leishmania donovani (strain BPK282A1)) (UniProt E9BSI1); test: Leishmania donovani Ubiquitin Activating Enzyme (LdE1); format: functional; details: 30 µM
# T1 sequence (whole entry): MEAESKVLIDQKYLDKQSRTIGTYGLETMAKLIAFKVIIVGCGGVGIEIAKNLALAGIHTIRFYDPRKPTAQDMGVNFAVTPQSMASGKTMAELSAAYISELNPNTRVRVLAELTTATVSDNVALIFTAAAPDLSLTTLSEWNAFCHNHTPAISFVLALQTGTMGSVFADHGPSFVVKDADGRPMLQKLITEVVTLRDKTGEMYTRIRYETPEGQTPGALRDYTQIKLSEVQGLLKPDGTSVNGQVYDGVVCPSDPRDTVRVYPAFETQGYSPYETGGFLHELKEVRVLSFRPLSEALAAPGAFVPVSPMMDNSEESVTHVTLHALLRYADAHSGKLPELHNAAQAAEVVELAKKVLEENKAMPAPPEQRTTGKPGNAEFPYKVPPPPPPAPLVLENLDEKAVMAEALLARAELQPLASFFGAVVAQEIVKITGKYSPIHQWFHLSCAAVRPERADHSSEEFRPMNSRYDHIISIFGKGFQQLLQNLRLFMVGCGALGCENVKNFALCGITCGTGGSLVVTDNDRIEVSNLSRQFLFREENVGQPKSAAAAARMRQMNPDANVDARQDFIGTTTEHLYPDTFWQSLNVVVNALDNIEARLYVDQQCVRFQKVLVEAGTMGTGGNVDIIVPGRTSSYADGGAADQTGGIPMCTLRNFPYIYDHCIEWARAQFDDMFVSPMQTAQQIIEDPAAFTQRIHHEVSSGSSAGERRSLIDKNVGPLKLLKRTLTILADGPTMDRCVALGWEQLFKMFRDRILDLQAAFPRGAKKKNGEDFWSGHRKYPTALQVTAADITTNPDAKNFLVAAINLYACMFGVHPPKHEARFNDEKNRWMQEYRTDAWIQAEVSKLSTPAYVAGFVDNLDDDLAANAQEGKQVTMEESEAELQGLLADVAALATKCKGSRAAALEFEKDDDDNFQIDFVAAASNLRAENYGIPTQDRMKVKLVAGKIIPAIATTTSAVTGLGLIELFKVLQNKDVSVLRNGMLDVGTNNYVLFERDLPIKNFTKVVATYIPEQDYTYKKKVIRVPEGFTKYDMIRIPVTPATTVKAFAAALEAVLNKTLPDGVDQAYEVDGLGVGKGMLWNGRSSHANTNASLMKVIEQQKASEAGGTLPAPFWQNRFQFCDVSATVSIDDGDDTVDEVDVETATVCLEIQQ
# [3] = molecular target: AMP-activated protein kinase, AMPK (Homo sapiens) (UniProt P54646+O43741+P54619+Q9UGJ0+Q9Y478+Q13131+Q9UGI9); test: AMP-dependent Kinase enzyme assay. An in vitro enzyme assay that detects ADP turnover that is directly proportional to AMPK activity. This uses naive AMPK that is activated during the assay with MK-8722; format: functional; details: 30 µM
# [4] = molecular target: Sialic acid-binding Ig-like lectin 9 (Homo sapiens) (UniProt Q9Y336); test: Hs-Siglec9 ALPHAscreen SOP 20170721; details: 10 µM
# Sialic acid-binding Ig-like lectin 9 (Homo sapiens), sequence (Q9Y336 whole entry): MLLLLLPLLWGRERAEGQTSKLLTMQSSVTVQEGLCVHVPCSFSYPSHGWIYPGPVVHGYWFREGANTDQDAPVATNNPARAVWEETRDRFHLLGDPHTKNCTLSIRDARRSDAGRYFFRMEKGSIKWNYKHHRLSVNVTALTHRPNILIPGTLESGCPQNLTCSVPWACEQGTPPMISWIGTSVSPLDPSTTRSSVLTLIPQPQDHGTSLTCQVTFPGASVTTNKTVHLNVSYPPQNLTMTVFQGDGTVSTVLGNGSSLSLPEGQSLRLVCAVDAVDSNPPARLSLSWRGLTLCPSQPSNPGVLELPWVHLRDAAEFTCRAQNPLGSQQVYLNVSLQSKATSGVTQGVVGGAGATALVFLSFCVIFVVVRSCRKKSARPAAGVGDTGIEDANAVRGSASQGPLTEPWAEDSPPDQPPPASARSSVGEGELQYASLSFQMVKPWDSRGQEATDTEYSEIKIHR
# Trypanosoma cruzi = test: Trypanosoma cruzi phosphomannomutase and mannose-1-phosphate guanylyltransferase assay; format: functional; details: 10 µM
# [5] = molecular target: T2, Arginase-2, mitochondrial (Homo sapiens) (UniProt P78540); test: in vitro enzyme assay to detect the production of urea directly proportional to the activity of Arginase II; format: functional; details: 33.3 µM; note: in the data most compounds retested in dose-response had high values
# T2 sequence (whole entry): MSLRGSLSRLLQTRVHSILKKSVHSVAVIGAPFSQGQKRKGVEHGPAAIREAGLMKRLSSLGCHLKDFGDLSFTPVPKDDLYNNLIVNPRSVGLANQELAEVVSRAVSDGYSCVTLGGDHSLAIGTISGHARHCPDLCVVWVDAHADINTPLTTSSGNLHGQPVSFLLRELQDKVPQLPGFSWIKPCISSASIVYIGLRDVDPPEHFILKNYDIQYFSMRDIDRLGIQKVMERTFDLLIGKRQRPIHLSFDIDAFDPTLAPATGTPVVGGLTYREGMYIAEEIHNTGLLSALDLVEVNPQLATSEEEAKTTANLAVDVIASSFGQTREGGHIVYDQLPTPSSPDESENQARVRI
# [6] = molecular target: T3, Proteasome subunit beta (Trypanosoma cruzi) (UniProt O96673); test: Trypanosoma cruzi proteasome chymotrypsin-like activity (TcProtChymo) assay.; note: in the data most compounds retested in dose-response had high values; format: functional; details: 9.37 µM
# T3 sequence (whole entry): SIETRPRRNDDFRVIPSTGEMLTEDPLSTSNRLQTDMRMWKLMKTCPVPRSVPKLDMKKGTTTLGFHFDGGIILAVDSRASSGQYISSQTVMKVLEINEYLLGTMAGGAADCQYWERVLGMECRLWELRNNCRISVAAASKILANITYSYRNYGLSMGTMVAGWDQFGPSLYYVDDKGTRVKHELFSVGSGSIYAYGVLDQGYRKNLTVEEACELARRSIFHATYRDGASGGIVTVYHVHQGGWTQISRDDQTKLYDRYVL
# Homo sapiens = species on record: Homo sapiens; test: To identify inhibition of the IFN signalling (Jak-Stat) pathway via expression of an eGFP reporter gene under the control of an IFN-stimulated response element (ISRE) containing MxA promoter.; format: functional; details: 30 µM
# [7] = molecular target: T4, Tyrosyl-tRNA synthetase, putative (Trypanosoma cruzi (strain CL Brener)) (UniProt Q4DSP6); test: Trypanosoma cruzi tyrosyl tRNA synthetase (TcYRS) _High Tyrosine SOP; format: functional; details: 30 µM; note: in the data most compounds retested in dose-response had high values
# T4 sequence (whole entry): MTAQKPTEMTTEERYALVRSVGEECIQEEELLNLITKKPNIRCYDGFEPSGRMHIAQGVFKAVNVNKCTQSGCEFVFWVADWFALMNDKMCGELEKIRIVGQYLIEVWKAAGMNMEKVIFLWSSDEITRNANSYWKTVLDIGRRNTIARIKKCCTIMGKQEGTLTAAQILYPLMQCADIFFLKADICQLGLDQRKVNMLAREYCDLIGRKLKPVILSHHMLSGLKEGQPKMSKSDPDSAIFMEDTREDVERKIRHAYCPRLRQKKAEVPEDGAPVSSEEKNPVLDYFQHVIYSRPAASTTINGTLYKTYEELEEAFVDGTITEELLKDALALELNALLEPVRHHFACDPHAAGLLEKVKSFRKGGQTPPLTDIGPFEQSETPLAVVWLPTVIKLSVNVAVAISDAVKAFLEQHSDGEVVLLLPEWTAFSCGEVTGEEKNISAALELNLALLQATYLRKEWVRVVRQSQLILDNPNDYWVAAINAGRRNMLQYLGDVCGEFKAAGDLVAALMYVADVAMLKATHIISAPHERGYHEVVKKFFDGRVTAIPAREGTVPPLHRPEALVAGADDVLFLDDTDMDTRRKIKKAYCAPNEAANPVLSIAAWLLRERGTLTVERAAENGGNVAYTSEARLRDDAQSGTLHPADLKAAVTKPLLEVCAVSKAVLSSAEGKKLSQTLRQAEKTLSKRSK
# [8] = molecular target: T4, Tyrosyl-tRNA synthetase, putative (Trypanosoma cruzi (strain CL Brener)); test: Trypanosoma cruzi tyrosyl tRNA synthetase (TcYRS) SOP; format: functional; details: 30 µM
# [9] = molecular target: Chromo domain-containing protein 1 (Saccharomyces cerevisiae (strain ATCC 204508 / S288c) (Baker's yeast)) (UniProt P32657); test: ScCHD-1 Enzyme Inhibition Assay; format: functional; details: 30 µM; note: in the data most compounds retested in dose-response had high values
# Chromo domain-containing protein 1 (Saccharomyces cerevisiae (strain ATCC 204508 / S288c) (Baker's yeast)), sequence (P32657 whole entry, the tested form may be a part): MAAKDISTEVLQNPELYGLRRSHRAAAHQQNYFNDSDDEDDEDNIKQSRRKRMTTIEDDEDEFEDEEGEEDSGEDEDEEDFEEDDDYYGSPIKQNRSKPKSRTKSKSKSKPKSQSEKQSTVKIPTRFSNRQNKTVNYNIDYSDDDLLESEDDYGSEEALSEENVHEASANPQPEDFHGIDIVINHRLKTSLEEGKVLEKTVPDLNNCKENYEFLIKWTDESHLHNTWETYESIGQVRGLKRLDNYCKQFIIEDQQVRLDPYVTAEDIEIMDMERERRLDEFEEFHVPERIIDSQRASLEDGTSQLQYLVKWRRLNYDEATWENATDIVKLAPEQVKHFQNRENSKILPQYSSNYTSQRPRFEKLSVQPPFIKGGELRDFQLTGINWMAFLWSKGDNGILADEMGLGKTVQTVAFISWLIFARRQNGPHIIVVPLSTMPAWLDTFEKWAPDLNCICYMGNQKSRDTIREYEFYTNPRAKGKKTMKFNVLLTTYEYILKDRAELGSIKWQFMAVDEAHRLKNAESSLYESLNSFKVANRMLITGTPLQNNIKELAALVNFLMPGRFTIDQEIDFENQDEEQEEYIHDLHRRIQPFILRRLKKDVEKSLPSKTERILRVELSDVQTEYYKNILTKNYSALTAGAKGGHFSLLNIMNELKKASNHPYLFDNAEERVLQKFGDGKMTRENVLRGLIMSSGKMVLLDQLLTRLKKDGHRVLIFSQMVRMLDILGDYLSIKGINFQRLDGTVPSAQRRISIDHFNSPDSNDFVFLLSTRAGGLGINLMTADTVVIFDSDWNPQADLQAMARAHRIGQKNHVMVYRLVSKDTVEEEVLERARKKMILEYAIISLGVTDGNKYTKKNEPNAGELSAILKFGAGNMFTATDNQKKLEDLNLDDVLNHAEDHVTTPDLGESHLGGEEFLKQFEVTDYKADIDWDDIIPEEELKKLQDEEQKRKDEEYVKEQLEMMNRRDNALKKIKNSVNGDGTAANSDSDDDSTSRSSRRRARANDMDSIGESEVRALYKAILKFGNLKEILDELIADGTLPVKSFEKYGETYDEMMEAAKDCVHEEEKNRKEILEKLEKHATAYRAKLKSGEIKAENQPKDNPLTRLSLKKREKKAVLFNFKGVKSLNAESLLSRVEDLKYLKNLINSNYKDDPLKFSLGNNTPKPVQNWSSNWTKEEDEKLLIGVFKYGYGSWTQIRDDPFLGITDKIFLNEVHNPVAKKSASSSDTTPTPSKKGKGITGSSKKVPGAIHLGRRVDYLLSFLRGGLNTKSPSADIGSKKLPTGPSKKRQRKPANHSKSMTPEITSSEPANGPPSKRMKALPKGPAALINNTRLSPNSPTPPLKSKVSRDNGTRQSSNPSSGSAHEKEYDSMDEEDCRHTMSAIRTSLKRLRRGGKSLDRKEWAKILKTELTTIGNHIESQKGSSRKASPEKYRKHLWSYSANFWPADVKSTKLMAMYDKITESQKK
# Protein translocase subunit SecA (Escherichia coli (strain K12)), sequence (P10408 whole entry): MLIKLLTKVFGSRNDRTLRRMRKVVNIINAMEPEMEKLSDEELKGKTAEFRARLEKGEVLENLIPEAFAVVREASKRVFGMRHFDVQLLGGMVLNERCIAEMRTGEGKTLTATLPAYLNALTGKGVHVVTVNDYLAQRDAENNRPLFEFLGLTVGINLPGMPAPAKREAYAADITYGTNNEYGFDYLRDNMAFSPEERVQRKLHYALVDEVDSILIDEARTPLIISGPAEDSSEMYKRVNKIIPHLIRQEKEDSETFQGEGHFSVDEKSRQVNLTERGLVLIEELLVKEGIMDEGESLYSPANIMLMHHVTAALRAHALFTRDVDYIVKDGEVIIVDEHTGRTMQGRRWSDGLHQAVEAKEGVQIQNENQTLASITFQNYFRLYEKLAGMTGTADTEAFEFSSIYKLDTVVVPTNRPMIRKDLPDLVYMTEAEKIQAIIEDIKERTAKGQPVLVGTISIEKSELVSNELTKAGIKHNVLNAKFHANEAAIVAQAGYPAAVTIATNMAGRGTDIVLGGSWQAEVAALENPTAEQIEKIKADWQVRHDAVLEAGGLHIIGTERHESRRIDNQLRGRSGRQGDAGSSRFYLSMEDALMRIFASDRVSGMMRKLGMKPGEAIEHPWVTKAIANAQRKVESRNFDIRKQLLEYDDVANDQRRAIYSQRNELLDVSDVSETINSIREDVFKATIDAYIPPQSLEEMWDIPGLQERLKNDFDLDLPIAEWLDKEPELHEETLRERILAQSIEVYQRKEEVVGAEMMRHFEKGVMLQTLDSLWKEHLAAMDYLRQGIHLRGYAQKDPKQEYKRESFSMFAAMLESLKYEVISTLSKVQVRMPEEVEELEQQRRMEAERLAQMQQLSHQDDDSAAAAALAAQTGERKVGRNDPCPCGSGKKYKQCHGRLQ
SMILES,Percent Effect [1],Percent Effect [2],Percent Effect [3],Percent Effect [4],Percent Effect (Trypanosoma cruzi),Percent Effect [5],Percent Effect [6],Percent Effect (Homo sapiens),Percent Effect [7],Percent Effect [8],Percent Effect [9]
COCCN1CCc2cc(C(=O)N(C)C)c(NCC3CC3)nc2CC1,-8.99%,2.7%,1.27%,-1.99%,-5.38%,-1.24%,8.5%,-19.8%,2.15%,11.1%,-0.0365%
CNC(=O)N1CCc2cc(C(=O)N(C)C)c(NCC3CC3)nc2CC1,-4.82%,8.11%,-2.71%,2.07%,-4.4%,-0.248%,10.7%,18.6%,6.45%,16.1%,-1.72%
Fc1ccc(CN2CCCC(Cn3cncn3)C2)c2ncccc12 (stereo unspecified),-5.33%,5.2%,-0.904%,8.63%,1.67%,-1.38%,12.2%,-1.67%,5.38%,11.1%,1.09%
CC(C)c1nc2n(n1)CC(NCc1ncc(-c3ccccc3)o1)CC2 (stereo unspecified),-0.807%,2.6%,-3.44%,5.78%,4.8%,4.84%,4.12%,8.03%,2.86%,2.35%,-14.2%
O=C(NCC1(N2CCOCC2)CCSC1)Nc1ccc(F)cc1 (stereo unspecified),0.856%,5.41%,-4.15%,1.34%,0.193%,-2.86%,17.9%,-10.2%,5.82%,9.76%,-1.18%
Cc1cc2c(=O)n3c(nc2s1)CCN(C(=O)c1scnc1C)CC3,-1.99%,9.46%,9.3%,2.42%,-1.58%,-5.34%,7.49%,-18%,-1.07%,11.7%,-8.95%

# Source: ChEMBL document CHEMBL3988442, “University of Dundee, Small-Polar-MMV Screening Library” (2021)
